The results in this text go back to PubChem BioAssay (NCI).

Test in all cases: NCI-60 one-dose screen, 48 h (100 = growth as untreated, 0 = no growth, -100 = all killed)
The subject of one experiment is NCI-H23 lung. To be noted: 10 µM unless noted.
The test system of another experiment is HOP-62 NSCLC. The conditions noted are these: 10 µM unless noted.
In the next experiment the test system is NCI-H460 lung. To be noted: 10 µM unless noted.
The subject of a further experiment is A549/ATCC NSCLC. To be noted: 10 µM unless noted.
The subject of another experiment is K-562 leukemia. The conditions noted are these: 10 µM unless noted.
For the next experiment, the system named is SF-295 CNS. To be noted: 10 µM unless noted.
A further experiment concerns UACC-257 melanoma. To be noted: 10 µM unless noted.
The test system of the next experiment is U251 CNS. The conditions noted are these: 10 µM unless noted.
Another experiment has as its system LOX IMVI melanoma. To be noted: 10 µM unless noted.
A further experiment relates to SK-MEL-28 melanoma. To be noted: 10 µM unless noted.
The next experiment concerns SK-MEL-2 melanoma. The conditions noted are these: 10 µM unless noted.
A further experiment concerns UO-31 renal. To be noted: 10 µM unless noted.
The test system of another experiment is TK-10 renal. The conditions noted are these: 10 µM unless noted.
Another experiment concerns A498 renal. To be noted: 10 µM unless noted.
For another experiment, the system named is HL-60(TB) leukemia. The conditions noted are these: 10 µM unless noted.
The next experiment deals with SR leukemia. The conditions noted are these: 10 µM.
Another experiment relates to OVCAR-4 ovarian. To be noted: 10 µM unless noted.
For another experiment, the system named is BT-549 breast. To be noted: 10 µM.
In the next experiment the test system is HCC-2998 colon. To be noted: 10 µM unless noted.
Another experiment relates to RXF 393 renal. The conditions noted are these: 10 µM unless noted.

The panel holds about 83,000 compounds, 20% with a hit somewhere; the sample as a whole holds those more often.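 Activity criterion: percent growth below 10, measured after cells in 96-well plates were exposed to a single compound concentration for 48 hours.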 Values without a mark were called inactive. Calls of active or inactive are those of the source.

As for `Oc1ccc2c3c1O[C@H]1c4[nH]c5ccccc5c4C[C@@]4(O)C(C2)N(CC2CC2)CC[C@]314`, the growth in the experiment on NCI-H23 lung is 90.9%; in the experiment on HOP-62 NSCLC, 95.9%; in the experiment on NCI-H460 lung it was 107%; in the experiment with A549/ATCC NSCLC, 90%; with K-562 leukemia, 77.7%; with SF-295 CNS it was 98.3%. The growth in the experiment on UACC-257 melanoma is 97.4%; in the experiment with U251 CNS, 90.2%; with LOX IMVI melanoma, 87.3%; in the experiment on SK-MEL-28 melanoma it was 105%; in the experiment on SK-MEL-2 melanoma, 90.1%; with UO-31 renal it was 69.9%. Moreover, the growth in the experiment on TK-10 renal is 95%; in the experiment on A498 renal, 100%; in the experiment on HL-60(TB) leukemia, 98.6%; in the experiment with SR leukemia, 79.6%; in the experiment with OVCAR-4 ovarian, 96.5%; with BT-549 breast, 97.4%. Also, the growth in the experiment with HCC-2998 colon was 90%.
Consider `CCCCCCCCCCCCOc1ccc(C(=O)Oc2ccc(CSP3(=O)OCC4OC(n5cnc6c(N)ncnc65)C(F)C4OP(=O)(O)OCC4OC(n5ccc(=O)[nH]c5=O)C(F)C4O3)cc2)cc1` (stereo not given), for which the growth in the experiment on NCI-H23 lung is 101%; in the experiment with HOP-62 NSCLC, 115%; with NCI-H460 lung it was 106%; with A549/ATCC NSCLC, 98.3%; in the experiment with K-562 leukemia, 52.1%; with RXF 393 renal, 60.8%. For the same compound, the growth in the experiment on SF-295 CNS was 110%; in the experiment with UACC-257 melanoma, 31.4%; with U251 CNS, 109%; with LOX IMVI melanoma, 85.9%; in the experiment on SK-MEL-28 melanoma it was 121%; in the experiment with SK-MEL-2 melanoma, 86.6%. Besides, the growth was 92.9% in the experiment with UO-31 renal; 77.5% in the experiment with TK-10 renal; 71.3% with A498 renal; -18.4% (active) in the experiment with HL-60(TB) leukemia; 25.1% in the experiment on SR leukemia; 54.2% in the experiment on OVCAR-4 ovarian. Also, the values for the growth in the experiment on BT-549 breast and in the experiment with HCC-2998 colon were 81.6% and 105%, respectively.
For `CC1(CF)NC(=O)NC1=O` (stereo not given), the growth with NCI-H23 lung is 103%; in the experiment with HOP-62 NSCLC it was 107%; in the experiment on NCI-H460 lung, 112%; with A549/ATCC NSCLC it was 113%; in the experiment with K-562 leukemia, 107%; in the experiment on RXF 393 renal, 121%. The growth with SF-295 CNS is 118%; with UACC-257 melanoma, 97.2%; in the experiment on U251 CNS, 115%; with LOX IMVI melanoma it was 100%; in the experiment on SK-MEL-28 melanoma it was 111%; in the experiment with SK-MEL-2 melanoma, 121%. The growth in the experiment with TK-10 renal is 128%; in the experiment on A498 renal, 105%; in the experiment with SR leukemia, 115%; with BT-549 breast it was 104%; in the experiment with HCC-2998 colon, 102%.
For `c1ccc2nc(OCCN3CC3)ccc2c1`, the growth was 74.2% with NCI-H23 lung; 76.8% in the experiment with HOP-62 NSCLC; 72.3% with NCI-H460 lung; 74.1% in the experiment on A549/ATCC NSCLC; 26.8% with K-562 leukemia; 59.1% in the experiment on RXF 393 renal. Also, the growth in the experiment with SF-295 CNS is 75.8%; with UACC-257 melanoma it was 59%; with U251 CNS it was 85.1%; with LOX IMVI melanoma, 86.3%; with SK-MEL-28 melanoma it was 111%; in the experiment on SK-MEL-2 melanoma, 96.3%. Besides, the growth in the experiment on UO-31 renal was 59.4%; in the experiment on TK-10 renal, 108%; with A498 renal it was 102%; with HL-60(TB) leukemia it was 72.7%; in the experiment on SR leukemia it was -13.3% (active); in the experiment with OVCAR-4 ovarian it was 75.3%. For the same compound, the growth in the experiment with HCC-2998 colon is 86.7%.
For the compound `COc1cc[c]([Hg][Cl])cc1`, the growth in the experiment on NCI-H23 lung was 47%; in the experiment on HOP-62 NSCLC, 82.6%; in the experiment on NCI-H460 lung, 43.9%; with A549/ATCC NSCLC it was 94.8%; in the experiment with K-562 leukemia, 17%; in the experiment on RXF 393 renal, -42.2% (active). In addition, the growth is 93.3% in the experiment on SF-295 CNS; 65.5% in the experiment with UACC-257 melanoma; -26% (active) in the experiment with U251 CNS; -84.2% (active) in the experiment on LOX IMVI melanoma; 39.9% in the experiment on SK-MEL-2 melanoma; 96.6% with UO-31 renal. Also, the growth in the experiment on TK-10 renal is 114%; in the experiment on A498 renal, 84.8%; in the experiment on HL-60(TB) leukemia it was -22.4% (active); in the experiment on SR leukemia it was -10.3% (active); in the experiment on OVCAR-4 ovarian, 65.1%; in the experiment on BT-549 breast, 45.5%. Besides, the growth with HCC-2998 colon was 88.7%.
With `Nc1c(Br)cc([N+](=O)[O-])cc1[N+](=O)[O-]`, the growth is 98.4% in the experiment with NCI-H23 lung; 117% in the experiment on HOP-62 NSCLC; 103% with NCI-H460 lung; 92.3% in the experiment on A549/ATCC NSCLC; 104% in the experiment on K-562 leukemia; 106% in the experiment with RXF 393 renal. For the same compound, the growth in the experiment with SF-295 CNS was 105%; with UACC-257 melanoma, 100%; with U251 CNS, 101%; in the experiment with LOX IMVI melanoma, 103%; with SK-MEL-28 melanoma it was 116%; in the experiment on SK-MEL-2 melanoma, 138%. Besides, the growth with TK-10 renal was 114%; in the experiment with A498 renal it was 92.8%; with HL-60(TB) leukemia, 67.8%; in the experiment on SR leukemia, 111%; with OVCAR-4 ovarian it was 107%; in the experiment on BT-549 breast, 110%. Also, the growth in the experiment on HCC-2998 colon is 102%.
Turning to `Cc1cccc(N=C2c3cc([N+](=O)[O-])ccc3-c3c2cc([N+](=O)[O-])cc3[N+](=O)[O-])c1`, the growth in the experiment with NCI-H23 lung is 56.5%; with HOP-62 NSCLC, 61.7%; in the experiment with NCI-H460 lung it was 33.5%; with A549/ATCC NSCLC, 72.1%; with K-562 leukemia it was 23.1%; in the experiment with RXF 393 renal, 72.2%. Moreover, the growth is 97.8% in the experiment on SF-295 CNS; 90.8% with UACC-257 melanoma; 40.3% in the experiment with U251 CNS; 39.3% with LOX IMVI melanoma; 97.2% in the experiment with SK-MEL-28 melanoma; 12.1% with SK-MEL-2 melanoma. Further, the growth is 56.1% in the experiment with TK-10 renal; 74.5% in the experiment with A498 renal; 46.7% in the experiment on HL-60(TB) leukemia; 71.3% in the experiment with OVCAR-4 ovarian; 81.8% in the experiment with BT-549 breast.
On to `CCN(CC)c1ccc(C=C2C(=O)NC(=S)NC2=O)cc1`, for which the growth was 93.4% in the experiment with NCI-H23 lung; 98.1% with HOP-62 NSCLC; 104% with NCI-H460 lung; 89.2% with A549/ATCC NSCLC; 78% with K-562 leukemia; -22.3% (active) with RXF 393 renal. The growth in the experiment on SF-295 CNS is 99.3%; in the experiment on UACC-257 melanoma, 91.3%; in the experiment on U251 CNS it was 77%; in the experiment on LOX IMVI melanoma, 80%; with SK-MEL-28 melanoma it was 103%; with SK-MEL-2 melanoma, 98.1%. Also, the growth in the experiment on UO-31 renal is 76.1%; in the experiment with TK-10 renal it was 108%; with A498 renal, 97.5%; with HL-60(TB) leukemia, 42.7%; in the experiment with SR leukemia, -50.8% (active); in the experiment on OVCAR-4 ovarian, 90.9%. The growth was 98.5% in the experiment on BT-549 breast and 96.8% in the experiment with HCC-2998 colon.
